This is an account of results in PubChem BioAssay (EPA / NIEHS).

Test [1] is described as follows: ATG_NFI_CIS: Attagene CIS-FACTORIAL HepG2 Assay for human Nuclear Factor I (NFI) (AID 2282989). The note with it: HepG2 cis-regulatory reporter, NFI response element transcription; actives raise or lower the signal. In short, it runs like this: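 Cells: human liver HepG2, transiently transfected with promoter-regulated reporter transcription units. Exposure 24 h. Detection: fluorescent RT-PCR products separated by capillary electrophoresis, normalised to DMSO negative control.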

Test [2] deals with Myc proto-oncogene protein (Homo sapiens) (UniProt P01106). The test can be described thus: ATG_Myc_CIS: Attagene CIS-FACTORIAL HepG2 Assay for human Myelocytomatosis (Myc) Proto-Oncogene Transcription Factor (AID 2282990). The note with it: HepG2, Attagene cis-reporter transcription factor activity; actives raise or lower the signal. In short, it runs like this: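 Multiplexed cis-reporter transcription in HepG2 cells after 24 h chemical treatment. Reporter mRNA measured by RT-PCR and capillary electrophoresis fluorescence; activity fitted bidirectionally against DMSO control.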

Test [3] in a line: ATG_NF_kB_CIS: Attagene CIS-FACTORIAL HepG2 Assay for human Nuclear Factor Kappa B (NF-kB) (AID 2282991). The note with it: HepG2 Attagene cis-factorial NF-kB reporter mRNA; actives raise or lower the signal. The method in brief:
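HepG2 cells transiently transfected with multiplexed cis-element reporter units measuring endogenous transcription factor activity; reporter mRNA read 24 h after dosing by RT-PCR, fluorescent labelling, HpaI digestion and capillary electrophoresis. Bidirectional fit against DMSO baseline.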

A short description of test [4]: ATG_NRF2_ARE_CIS: Attagene CIS-FACTORIAL HepG2 Assay for human Nuclear Factor Erythroid 2 Related Factor 2 (NFR2) response to Antioxidant Response Elements (ARE) (AID 2282992). The settings on record: HepG2 Attagene ARE/NRF2 reporter, transcription factor activity; actives raise or lower the signal. The method in brief:
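Using transiently transfected HepG2 cells exposed for 24 h, reporter mRNA levels were determined by RT-PCR with fluorescent primer extension and capillary electrophoresis, analysed for gain or loss of signal against DMSO.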

Test [5] is described as follows: ATG_Oct_MLP_CIS: Attagene CIS-FACTORIAL HepG2 Assay for human Octamer-Binding Transcription Factor (Oct) (AID 2282993). The settings on record: HepG2 Attagene cis-factorial Oct reporter, mRNA; actives raise or lower the signal. In short, it runs like this:
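HepG2, transient MRTU transfection, cis promoter elements; 24 h dosing; RT-PCR/CE fluorescence read-out of reporter mRNA; fit both directions vs DMSO.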

In test [6] the target is Cellular tumor antigen p53 (Homo sapiens) (UniProt P04637). The test can be described thus: ATG_p53_CIS: Attagene CIS-FACTORIAL HepG2 Assay for human p53 Transcription Factor (AID 2282994). The note with it: HepG2 p53 cis-element reporter, Attagene mRNA; actives raise or lower the signal. The method in brief:
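In HepG2 cells, reporter transcription units under cis-regulatory promoters were transiently introduced. Following 24 h treatment, RNA was processed to labelled, digested cDNA fragments read by capillary electrophoresis; fitting was bidirectional versus DMSO.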

The target in test [7] is human Peroxisome Proliferator-activated Receptor alpha (PPARa), PPARA (gene 5465) (UniProt Q07869). The test can be described thus: ATG_PPARa_TRANS: Attagene TRANS-FACTORIAL HepG2 Assay for human Peroxisome Proliferator-activated Receptor alpha (PPARa) (AID 2283001; active = hit-call score of the fitted dose curve at least 0.9, where 1 is the maximum). The method in brief: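 Exposure: 24 h, transiently transfected HepG2 cells. Endpoint: GAL4-UAS reporter mRNA, RT-PCR with capillary electrophoresis fluorescence. Baseline: DMSO; increases fitted.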

In test [8] the target is Nuclear receptor subfamily 1 group I member 2 (Homo sapiens) (UniProt O75469). The test can be described thus: ATG_PXR_TRANS: Attagene TRANS-FACTORIAL HepG2 Assay for human Pregnane X Receptor (PXR) (AID 2283008; active = hit-call score of the fitted dose curve at least 0.9, where 1 is the maximum). In short, it runs like this:
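Multiplexed TRANS reporter panel in HepG2; this component tracks PXR-Gal4-driven reporter mRNA after 24 h dosing, measured by RT-PCR with capillary electrophoresis fluorescence, fitted against DMSO.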

The target of test [9] is human RAR-related Orphan Receptor beta (RORb), RORB (gene 6096) (UniProt Q92753). The test is described as follows: ATG_RORb_TRANS: Attagene TRANS-FACTORIAL HepG2 Assay for human RAR-related Orphan Receptor beta (RORb) (AID 2283010; active = hit-call score of the fitted dose curve at least 0.9, where 1 is the maximum). The method in brief: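 Multiplexed transcription-factor reporter assay: HepG2 cells transiently carrying NR-Gal4/GAL4-UAS constructs, 24 h treatment, mRNA quantified by RT-PCR plus capillary electrophoresis fluorescence; activity scored as induction over DMSO.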

Test [10] deals with human Peroxisome Proliferator-activated Receptor delta (PPARd), PPARD (gene 5467) (UniProt Q03181). The test can be described thus: ATG_PPARd_TRANS: Attagene TRANS-FACTORIAL HepG2 Assay for human Peroxisome Proliferator-activated Receptor delta (PPARd) (AID 2283002; active = hit-call score of the fitted dose curve at least 0.9, where 1 is the maximum). The method in brief: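 Multiplexed trans-activation format: HepG2 liver cells expressing exogenous NR-Gal4 chimeras and GAL4-UAS reporters were exposed for 24 h. Reporter mRNA was detected by RT-PCR with capillary electrophoresis fluorescence; activity fitted as gain of signal relative to DMSO.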

Test [11] concerns the target human RAR-related Orphan Receptor gamma (RORg), RORC (gene 6097) (UniProt P51449). The test is described as follows: ATG_RORg_TRANS: Attagene TRANS-FACTORIAL HepG2 Assay for human RAR-related Orphan Receptor gamma (RORg) (AID 2283011; active = hit-call score of the fitted dose curve at least 0.9, where 1 is the maximum). In short, it runs like this: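 Reporter transcripts from a transfected RORg-GAL4 chimera in HepG2 cells were quantified 24 h after dosing by RT-PCR, 6-FAM labelling, HpaI digestion and capillary electrophoresis; increases over DMSO baseline were fitted.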

Test [12] deals with Peroxisome proliferator-activated receptor gamma (Homo sapiens) (UniProt P37231). The test is described as follows: ATG_PPARg_TRANS: Attagene TRANS-FACTORIAL HepG2 Assay for human Peroxisome Proliferator-activated Receptor-gamma (PPARg) (AID 2283007; active = hit-call score of the fitted dose curve at least 0.9, where 1 is the maximum). In short, it runs like this: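 HepG2 cells transiently transfected with multiplexed GAL4-UAS reporter units and exogenous chimeric NR-Gal4 proteins; reporter mRNA quantified after 24 h compound exposure by RT-PCR, fluorescent labelling, HpaI digestion and capillary electrophoresis; gain-of-signal fitted versus DMSO baseline.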

Test [13] has as its target human Retinoic Acid Receptor gamma (RARg), RARG (gene 5916) (UniProt P13631). The test is described as follows: ATG_RARg_TRANS: Attagene TRANS-FACTORIAL HepG2 Assay for human Retinoic Acid Receptor gamma (RARg) (AID 2283009; active = hit-call score of the fitted dose curve at least 0.9, where 1 is the maximum). In short, it runs like this: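 Gain-of-signal relative to DMSO is reported from fluorescent capillary electrophoresis of RT-PCR reporter products. These came from HepG2 cells expressing transfected RARg-GAL4 chimeras with UAS reporters, harvested 24 h after dosing.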

Test [14] concerns the target Retinoic acid receptor alpha (Homo sapiens) (UniProt P10276). The test is described as follows: ATG_RARa_TRANS: Attagene TRANS-FACTORIAL HepG2 Assay for human Retinoic Acid Receptor alpha (RARa) (AID 2283005; active = hit-call score of the fitted dose curve at least 0.9, where 1 is the maximum). In short, it runs like this:
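HepG2 cells transiently transfected with multiple reporter units expressing chimeric RARα-GAL4 fusion, with GAL4-UAS-driven reporters. After 24 h compound exposure, reporter mRNA induction quantified by RT-PCR and capillary electrophoresis with fluorescent labeling; gain-of-signal fitted relative to DMSO control.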

The structures appear in SMILES notation. Inconclusive results are not listed. Calls of active or inactive are those of the source. Rule for the calls, unless noted: active = hit-call score of the fitted dose curve at least 0.9, where 1 is the maximum; inactive = score below 0.9.

Sequence of human Retinoic Acid Receptor gamma (RARg), RARG (gene 5916) (P13631 whole entry, looked up, the tested form may be a part): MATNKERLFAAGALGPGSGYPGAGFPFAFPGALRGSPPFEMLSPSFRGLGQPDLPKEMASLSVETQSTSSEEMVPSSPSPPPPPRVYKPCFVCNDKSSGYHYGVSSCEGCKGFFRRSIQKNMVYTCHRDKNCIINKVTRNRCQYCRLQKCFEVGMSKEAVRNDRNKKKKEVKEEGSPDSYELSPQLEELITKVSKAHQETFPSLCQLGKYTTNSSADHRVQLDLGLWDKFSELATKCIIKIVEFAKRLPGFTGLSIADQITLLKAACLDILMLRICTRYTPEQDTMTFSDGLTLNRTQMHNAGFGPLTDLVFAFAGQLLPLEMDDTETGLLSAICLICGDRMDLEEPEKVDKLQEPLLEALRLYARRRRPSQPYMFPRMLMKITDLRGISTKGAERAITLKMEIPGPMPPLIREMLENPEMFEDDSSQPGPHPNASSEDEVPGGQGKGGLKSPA
Sequence of Nuclear receptor subfamily 1 group I member 2 (Homo sapiens) (O75469 whole entry, looked up, the tested form may be a part): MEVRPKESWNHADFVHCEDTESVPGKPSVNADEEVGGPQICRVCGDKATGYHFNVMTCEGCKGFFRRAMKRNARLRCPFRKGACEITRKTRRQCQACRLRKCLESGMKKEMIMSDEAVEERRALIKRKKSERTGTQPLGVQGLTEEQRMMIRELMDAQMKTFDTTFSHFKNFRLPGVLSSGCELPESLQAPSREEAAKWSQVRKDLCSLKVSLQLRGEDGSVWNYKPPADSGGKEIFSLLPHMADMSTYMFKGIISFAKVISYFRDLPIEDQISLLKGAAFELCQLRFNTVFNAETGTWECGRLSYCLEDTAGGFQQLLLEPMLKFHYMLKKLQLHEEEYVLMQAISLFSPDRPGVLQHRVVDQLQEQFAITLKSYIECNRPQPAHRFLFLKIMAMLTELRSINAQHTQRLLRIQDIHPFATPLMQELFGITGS
Sequence of human Peroxisome Proliferator-activated Receptor delta (PPARd), PPARD (gene 5467) (Q03181 whole entry, looked up, the tested form may be a part): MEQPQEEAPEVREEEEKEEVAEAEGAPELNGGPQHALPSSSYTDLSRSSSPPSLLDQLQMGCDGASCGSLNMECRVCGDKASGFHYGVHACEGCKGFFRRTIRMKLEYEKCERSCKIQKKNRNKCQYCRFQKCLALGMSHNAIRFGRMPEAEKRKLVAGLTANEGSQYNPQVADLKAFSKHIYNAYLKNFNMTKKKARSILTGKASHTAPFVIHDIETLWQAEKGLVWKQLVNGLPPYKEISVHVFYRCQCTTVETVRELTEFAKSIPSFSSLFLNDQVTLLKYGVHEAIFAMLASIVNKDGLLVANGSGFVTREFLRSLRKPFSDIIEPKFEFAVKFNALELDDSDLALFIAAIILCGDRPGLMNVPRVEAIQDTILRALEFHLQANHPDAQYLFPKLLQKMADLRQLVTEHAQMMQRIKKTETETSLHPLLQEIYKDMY
Sequence of Peroxisome proliferator-activated receptor gamma (Homo sapiens) (P37231 whole entry, looked up, the tested form may be a part): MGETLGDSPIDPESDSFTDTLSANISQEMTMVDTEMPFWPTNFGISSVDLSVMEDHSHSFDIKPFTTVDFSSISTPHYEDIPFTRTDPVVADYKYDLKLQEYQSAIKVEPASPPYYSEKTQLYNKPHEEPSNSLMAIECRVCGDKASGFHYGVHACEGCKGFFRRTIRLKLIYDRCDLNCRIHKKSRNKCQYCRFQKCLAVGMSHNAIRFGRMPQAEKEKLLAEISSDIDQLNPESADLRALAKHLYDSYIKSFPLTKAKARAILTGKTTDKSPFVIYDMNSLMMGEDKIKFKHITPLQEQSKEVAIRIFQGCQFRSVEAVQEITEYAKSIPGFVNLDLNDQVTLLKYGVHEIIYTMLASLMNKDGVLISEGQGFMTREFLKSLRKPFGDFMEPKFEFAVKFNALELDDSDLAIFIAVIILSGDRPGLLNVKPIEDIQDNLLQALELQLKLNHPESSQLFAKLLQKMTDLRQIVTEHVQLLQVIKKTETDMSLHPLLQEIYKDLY
Sequence of human RAR-related Orphan Receptor beta (RORb), RORB (gene 6096) (Q92753 whole entry, looked up, the tested form may be a part): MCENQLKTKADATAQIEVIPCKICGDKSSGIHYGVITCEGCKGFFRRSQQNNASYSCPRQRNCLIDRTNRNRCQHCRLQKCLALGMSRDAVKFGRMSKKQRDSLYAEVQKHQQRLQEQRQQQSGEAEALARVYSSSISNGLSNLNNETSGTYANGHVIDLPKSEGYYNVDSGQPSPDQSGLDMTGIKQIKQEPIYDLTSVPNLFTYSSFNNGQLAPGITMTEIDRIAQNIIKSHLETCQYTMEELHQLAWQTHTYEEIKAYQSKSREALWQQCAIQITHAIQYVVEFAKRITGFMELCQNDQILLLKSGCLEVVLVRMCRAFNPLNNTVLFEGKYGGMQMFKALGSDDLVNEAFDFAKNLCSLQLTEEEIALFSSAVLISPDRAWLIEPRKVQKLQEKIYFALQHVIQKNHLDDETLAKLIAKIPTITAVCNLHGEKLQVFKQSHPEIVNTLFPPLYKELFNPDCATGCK
Sequence of human Peroxisome Proliferator-activated Receptor alpha (PPARa), PPARA (gene 5465) (Q07869 whole entry, looked up, the tested form may be a part): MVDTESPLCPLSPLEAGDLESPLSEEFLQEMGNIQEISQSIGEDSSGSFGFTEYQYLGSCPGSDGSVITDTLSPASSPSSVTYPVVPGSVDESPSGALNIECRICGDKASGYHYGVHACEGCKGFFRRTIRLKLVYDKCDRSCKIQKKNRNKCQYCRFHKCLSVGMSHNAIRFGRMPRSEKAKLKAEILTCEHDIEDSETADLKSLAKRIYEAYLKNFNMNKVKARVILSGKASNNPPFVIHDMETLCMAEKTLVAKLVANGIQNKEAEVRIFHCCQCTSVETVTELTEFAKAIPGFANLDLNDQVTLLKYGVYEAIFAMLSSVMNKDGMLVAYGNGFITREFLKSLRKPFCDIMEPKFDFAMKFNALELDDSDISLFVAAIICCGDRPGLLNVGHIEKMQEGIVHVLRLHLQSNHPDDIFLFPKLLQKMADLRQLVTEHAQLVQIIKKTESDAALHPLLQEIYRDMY
Sequence of Cellular tumor antigen p53 (Homo sapiens) (P04637 whole entry, looked up, the tested form may be a part): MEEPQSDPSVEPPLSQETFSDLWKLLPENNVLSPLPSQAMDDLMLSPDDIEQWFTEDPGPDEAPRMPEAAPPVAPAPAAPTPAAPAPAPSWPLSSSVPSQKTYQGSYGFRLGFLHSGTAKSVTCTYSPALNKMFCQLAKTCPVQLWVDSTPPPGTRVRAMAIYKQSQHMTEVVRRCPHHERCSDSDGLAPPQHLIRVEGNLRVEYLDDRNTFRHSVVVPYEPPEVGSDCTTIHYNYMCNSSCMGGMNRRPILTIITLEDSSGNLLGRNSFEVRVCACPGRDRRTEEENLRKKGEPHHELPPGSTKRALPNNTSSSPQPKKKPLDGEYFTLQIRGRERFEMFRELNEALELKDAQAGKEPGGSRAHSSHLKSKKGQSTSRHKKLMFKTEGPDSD
Sequence of human RAR-related Orphan Receptor gamma (RORg), RORC (gene 6097) (P51449 whole entry, looked up, the tested form may be a part): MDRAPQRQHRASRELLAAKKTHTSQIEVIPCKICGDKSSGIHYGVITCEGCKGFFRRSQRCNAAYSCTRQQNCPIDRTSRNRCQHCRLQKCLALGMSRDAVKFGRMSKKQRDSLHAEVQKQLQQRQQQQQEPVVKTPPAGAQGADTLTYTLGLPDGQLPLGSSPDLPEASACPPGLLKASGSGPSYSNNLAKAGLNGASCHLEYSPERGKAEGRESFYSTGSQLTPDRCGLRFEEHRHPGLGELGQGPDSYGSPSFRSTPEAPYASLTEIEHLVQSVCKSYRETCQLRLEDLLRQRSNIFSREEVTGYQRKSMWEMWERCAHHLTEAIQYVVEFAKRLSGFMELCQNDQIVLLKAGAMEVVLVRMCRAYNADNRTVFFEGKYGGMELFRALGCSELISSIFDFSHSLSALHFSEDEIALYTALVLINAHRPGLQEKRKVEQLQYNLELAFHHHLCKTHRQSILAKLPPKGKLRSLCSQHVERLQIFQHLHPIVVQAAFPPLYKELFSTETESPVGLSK
Sequence of Myc proto-oncogene protein (Homo sapiens) (P01106 whole entry, looked up): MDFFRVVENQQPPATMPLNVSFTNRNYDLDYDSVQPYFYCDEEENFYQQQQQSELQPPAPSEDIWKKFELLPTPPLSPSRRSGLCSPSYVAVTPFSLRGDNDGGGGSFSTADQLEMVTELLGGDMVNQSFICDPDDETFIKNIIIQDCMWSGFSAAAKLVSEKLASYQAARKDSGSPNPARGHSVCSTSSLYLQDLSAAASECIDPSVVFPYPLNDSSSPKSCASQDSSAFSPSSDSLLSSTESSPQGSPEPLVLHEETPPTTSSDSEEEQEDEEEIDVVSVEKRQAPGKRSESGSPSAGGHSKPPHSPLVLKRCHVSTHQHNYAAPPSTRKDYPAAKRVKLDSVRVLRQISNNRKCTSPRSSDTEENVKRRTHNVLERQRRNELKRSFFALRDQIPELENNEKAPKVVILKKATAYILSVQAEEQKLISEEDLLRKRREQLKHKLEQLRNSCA
Sequence of Retinoic acid receptor alpha (Homo sapiens) (P10276 whole entry, looked up, the tested form may be a part): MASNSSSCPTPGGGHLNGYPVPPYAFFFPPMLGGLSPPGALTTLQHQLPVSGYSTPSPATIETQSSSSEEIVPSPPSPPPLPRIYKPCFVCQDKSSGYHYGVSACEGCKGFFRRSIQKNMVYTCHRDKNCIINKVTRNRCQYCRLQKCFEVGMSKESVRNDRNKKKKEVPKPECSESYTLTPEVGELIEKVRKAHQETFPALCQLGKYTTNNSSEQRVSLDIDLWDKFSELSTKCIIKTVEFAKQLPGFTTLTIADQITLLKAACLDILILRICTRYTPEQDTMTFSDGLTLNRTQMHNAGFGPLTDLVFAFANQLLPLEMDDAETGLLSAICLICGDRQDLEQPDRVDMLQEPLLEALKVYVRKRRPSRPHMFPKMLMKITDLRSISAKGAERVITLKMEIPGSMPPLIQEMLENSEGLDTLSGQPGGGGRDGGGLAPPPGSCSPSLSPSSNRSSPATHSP

On to `Cc1ccc(C=O)cc1`, for which the result in test [1], in test [2], in [3], in test [4], in [5] and in test [6] was inactive. Also, the compound was called inactive in test [7], in test [8] and in test [9].
Take `Cc1ccc2sc3cccc(C)c3c2c1`: the outcome in [1], in test [2], in test [3], in test [4], in test [5] and in test [6] was inactive. In addition, the call in [7], in test [10] and in test [11] was inactive.
In the case of `CCC(C)CCCC(C)(C)O` (stereo unspecified), the call in test [1], in [2], in [3], in test [4], in [5] and in test [6] was inactive. The compound was classed as inactive in test [7], in test [12], in test [8], in [13], in test [9] and in test [11].
Regarding `CSc1nnc(C(C)(C)C)c(=O)[nH]1`, the result in test [1], in test [2], in test [3], in test [4], in test [5] and in test [6] was inactive. Further, the call in test [7], in test [12], in test [8] and in [11] was inactive.
Regarding `CCCCCC=CCC(=O)OC`, the compound was called inactive in test [1], in test [2], in test [3], in test [4], in test [5] and in test [6]. Moreover, the call in test [7], in test [8] and in test [9] was inactive. For the same compound, the AC50 in test [12] was 75.4 µM (active).
For `C=CC(=O)NCOCC(C)C`, the outcome in test [1], in [2], in [3], in test [5], in test [6] and in test [7] was inactive. For the same compound, the compound was classed as inactive in test [12] and in test [8]. Besides, in [4], the AC50 was 54.6 µM (active).
Regarding `CCC(=O)OCCC(C)CCC=C(C)C` (stereo unspecified), the compound was classed as inactive in test [1], in test [2], in test [3], in test [5], in [6] and in test [7]. The compound was classed as inactive in test [10] and in [8]. The half-maximal activity concentration (AC50) in [4] is 63.9 µM (active).
For `Cc1cccc(C)c1C`, the outcome in test [1], in [2], in test [3], in test [4], in test [5] and in [6] was inactive. For the same compound, the result in test [7], in test [9] and in test [11] was inactive.
In the case of `CC(C)(C#N)c1cc(Cn2cncn2)cc(C(C)(C)C#N)c1`, the outcome in test [1], in test [2], in test [3], in [4], in test [5] and in [6] was inactive. Moreover, the compound was called inactive in test [7], in test [12] and in [8].
On to `CC1CC(OC(=O)c2ccccc2O)CC(C)(C)C1` (stereo unspecified), for which the outcome in [1], in test [2], in [3], in test [4], in [5] and in test [6] was inactive. Further, the compound was classed as inactive in test [10], in test [14], in test [12], in test [8], in test [13] and in test [11].
For `CC(C)=CCC[C@](C)(O)[C@@H]1CC=C(C)CC1`, the compound was called inactive in test [1], in test [2], in test [3], in test [4], in test [5] and in test [6]. Further, the result in test [10], in [14], in [12], in test [13], in [9] and in test [11] was inactive. Further, the AC50 in test [8] is 15 µM (active).
